This is a sample that favours compounds with a hit; in the whole collection about 0.45% have one here.
FMDV RLuc – FMDV antiviral activity by Renilla signal; FMDV replicon cells, Renilla luciferase signal; AID 1745857; Potency, µM (top dose mostly 57.5 µM), most hits filed as inhibitors; 120,000 compounds, 0.32% hits; also: nearly all actives have a fitted effect of over 55% in size
FMDV antiviral – antivirals against foot and mouth disease virus; 120,000 compounds, 0.23% hits; FMDV antiviral cell assay, firefly luciferase signal; Potency, µM (top dose mostly 57.5 µM), actives largely listed as inhibitors; also: nearly all actives have a fitted effect of over 60% in size
Hits are given with their value; – = inactive; ? = inconclusive; [ ] = dose if it differs, or a comment. Calls follow the shape of the full dose curve.

SMILES	FMDV RLuc	FMDV antiviral
Cn1c(=O)c2c(nc(N3CCN(C/C=C/c4ccccc4)CC3)n2Cc2ccccc2)n(C)c1=O	–	–
CC(C)c1ccc(NC(=O)c2ccc3c(c2)CCCN3S(C)(=O)=O)cc1	8.91µM	?
COc1ccc(OC(=O)CSc2nnc(-c3ccc(F)cc3)o2)cc1	–	–
CC(C)(C)c1ccc2c(c1)OCCOCCOc1cc(C(C)(C)C)ccc1OCCOCCO2	17.8µM	28.2µM
COc1ccc(C)cc1NC(=O)Cn1c(=O)oc2cc(S(=O)(=O)N3CCCCC3)ccc21	–	–
CCN(CC)C(C)CN1c2ccccc2Sc2ccccc21 (stereo not drawn)	–	–[11.5 µM]
CC(c1ccccc1)N(C)C(=O)COC(=O)c1cc2ccccc2[nH]1 (stereo not drawn)	–	–
COc1ccc(-n2nnnc2C2CCN(S(=O)(=O)c3ccc(F)cc3Cl)CC2)cc1	–	–
C=CCOc1cccc2[nH]c(C(=O)O)cc12	–	–
COc1c(Br)cc(/C=C(\C#N)c2nc3ccccc3[nH]2)c(OC)c1Br	–	–
COc1ccccc1CNC(=O)Cn1c(=O)oc2cc(S(=O)(=O)N3CCC(C)CC3)ccc21	?	28µM
Cc1ccccc1C(=O)Nc1ccc2nc(SCC(=O)N(C)c3ccccc3)sc2c1	–	–
O=C(NC(c1ccc(Cl)cc1)c1cccnc1)c1ccccc1 (stereo not drawn)	–	–
Cc1ccc(Nc2nc(CN3CCN(S(=O)(=O)c4cc(C)ccc4C)CC3)cs2)cc1	8.9µM	?
COC(=O)c1ccoc1COC(=O)CCc1ccc(OC)c(OC)c1	–	–
Cc1cccc(NC(=O)/C(C#N)=C/c2cc(C(C)(C)C)c(O)c(C(C)(C)C)c2)c1C	6.31µM	?
Cn1c(=O)c2[nH]c(-c3ccccc3Cl)nc2n(C)c1=O	–	–
CCC(C)Nc1oc(/C=C/c2cccc(OC)c2)nc1C#N (stereo not drawn)	–	–
O=C(COc1ccc(Br)cc1)N1CCC(c2nc3ccccc3o2)CC1	–	–
CC(Sc1ccc(Cl)cc1)C(=O)Nc1ccc(C(C)C)cc1 (stereo not drawn)	–	–
COc1cc(C2CC(=O)c3c([nH]c(C(=O)OC4CCCC4)c3C)C2)cc(OC)c1OC (stereo not drawn)	8.91µM	?
CCS(=O)(=O)N1CCc2cc(C(=O)Nc3cccc(C(C)=O)c3)ccc21	–	–
O=S(=O)(Cc1cccc(F)c1)c1ccc2ccccc2c1	–	–
CCC(CC)NC(=O)c1cc(S(C)(=O)=O)ccc1C	–	–
Cc1c2cnn(-c3ccccc3)c(=O)c2c(C)n1CC(=O)N1CCN(c2cccc(Cl)c2)CC1	–	–
SMILES	FMDV RLuc	FMDV antiviral
COc1ccccc1NC(=O)CSc1ccc(-c2sc(C)nc2C)nn1	–	–
Cc1ccc2[nH]c(C)c(C(O)CN3CCC(Cc4ccccc4)CC3)c2c1 (stereo not drawn)	–	–
C(#CCN1CCN(CC#CCOCCOCc2ccccc2)CC1)COCCOCc1ccccc1	5µM	4.5µM
CCOc1ccc(C(=O)Nc2ccc3nc(SCC(=O)N(C)c4ccccc4)sc3c2)cc1	?	7.94µM
O=C(NC1CCCC1)c1ccc2c(c1)N(Cc1ccccc1)C(=O)c1ccccc1S2	?	25.1µM
CCc1c(C)nc2nncn2c1NCc1ccc(OC)cc1	–	–
CCOC(=O)c1ccc(NS(=O)(=O)c2cc(Br)cc3c2N(C(C)=O)C(C)C3)cc1 (stereo not drawn)	–	20µM
CCc1ccc(-c2nc(COC(=O)c3c(C)nsc3N)cs2)cc1	1.41µM	?
Cc1ccc(C)c(Nc2cc(C(=O)NCCCN(C)C3CCCCC3)c3ccccc3n2)c1	31.6µM	–
COCCOc1ccc(/C=C/C(=O)c2ccc(C#N)cc2)cc1OC	–	–
CCCN1CCN(c2cc(C(=O)O)c3cc(NC(=O)C(C)C)ccc3n2)CC1	–	–
CCc1ccc(-c2nc(SCC(=O)N3CCCC3c3ccc4c(c3)OCCCO4)n[nH]2)cc1 (stereo not drawn)	28.2µM	?
CC(C)c1ccc(NC(=O)CSc2nc(=O)n(Cc3cccnc3)c3c2CCC3)cc1	8.91µM	?
COc1cccc2sc(N3CCN(C(=O)CCS(=O)(=O)c4ccc(F)cc4)CC3)nc12	?	35µM
CC(=O)N1CCCc2ccc(NC(=O)c3ccc(OC(C)C)cc3)cc21	–	?
Cc1ccc(OCC(=O)NCc2nncn2C)c(C)c1	–	–
Cc1c(CCC(=O)Nc2nccs2)c(=O)oc2c(C)c(O)ccc12	–	–
Cc1ncsc1C(=O)NCc1ccccc1	–	–
O=C(O)c1ccccc1C(=O)/C=C/c1ccc(Cl)cc1	28.2µM	–
COc1cc(CNC(=O)c2nccnc2N)ccc1OCc1ccncc1	10µM	22.4µM
CC(/C=C/N(C)C)=C\C=[N+](C)C	4µM	8.9µM
COc1ccc(OC)c(NC(=O)c2ccc(-c3nc(COc4ccccc4)c(C)o3)cc2)c1	–	–
Cc1cc2[nH]c(C(=O)O)cc2c2ccccc12	–	–
CCCCOC(=O)c1ccc(NC(=O)c2ccc3c(c2)CCN3S(=O)(=O)c2ccccc2)cc1	–	–
Cc1cc(C(=O)N2CCN(c3cccc(C(F)(F)F)c3)CC2)cs1	–	–
COC(=O)Cc1c(C)c2ccc(O)cc2oc1=O	–	–
